Test results: ChEMBL document CHEMBL3988442, “University of Dundee, Small-Polar-MMV Screening Library” (2021)
The campaign covered roughly 67,000 compounds. About 300 (0.45%) showed an effect of 50% or more. For the sample, strong results were picked, then their nearest neighbours and some compounds at random.

target: Polyketide synthase Pks13 (Mycobacterium tuberculosis (strain ATCC 25618 / H37Rv)) (UniProt I6X8D2); assay: Mycobacterium tuberculosis Polyketide synthase 13 Thioesterase (PKS13); format: functional; parameters: scale not given: in the data most compounds retested in dose-response had high values; conditions: 30 µM
Sequence (I6X8D2 whole entry): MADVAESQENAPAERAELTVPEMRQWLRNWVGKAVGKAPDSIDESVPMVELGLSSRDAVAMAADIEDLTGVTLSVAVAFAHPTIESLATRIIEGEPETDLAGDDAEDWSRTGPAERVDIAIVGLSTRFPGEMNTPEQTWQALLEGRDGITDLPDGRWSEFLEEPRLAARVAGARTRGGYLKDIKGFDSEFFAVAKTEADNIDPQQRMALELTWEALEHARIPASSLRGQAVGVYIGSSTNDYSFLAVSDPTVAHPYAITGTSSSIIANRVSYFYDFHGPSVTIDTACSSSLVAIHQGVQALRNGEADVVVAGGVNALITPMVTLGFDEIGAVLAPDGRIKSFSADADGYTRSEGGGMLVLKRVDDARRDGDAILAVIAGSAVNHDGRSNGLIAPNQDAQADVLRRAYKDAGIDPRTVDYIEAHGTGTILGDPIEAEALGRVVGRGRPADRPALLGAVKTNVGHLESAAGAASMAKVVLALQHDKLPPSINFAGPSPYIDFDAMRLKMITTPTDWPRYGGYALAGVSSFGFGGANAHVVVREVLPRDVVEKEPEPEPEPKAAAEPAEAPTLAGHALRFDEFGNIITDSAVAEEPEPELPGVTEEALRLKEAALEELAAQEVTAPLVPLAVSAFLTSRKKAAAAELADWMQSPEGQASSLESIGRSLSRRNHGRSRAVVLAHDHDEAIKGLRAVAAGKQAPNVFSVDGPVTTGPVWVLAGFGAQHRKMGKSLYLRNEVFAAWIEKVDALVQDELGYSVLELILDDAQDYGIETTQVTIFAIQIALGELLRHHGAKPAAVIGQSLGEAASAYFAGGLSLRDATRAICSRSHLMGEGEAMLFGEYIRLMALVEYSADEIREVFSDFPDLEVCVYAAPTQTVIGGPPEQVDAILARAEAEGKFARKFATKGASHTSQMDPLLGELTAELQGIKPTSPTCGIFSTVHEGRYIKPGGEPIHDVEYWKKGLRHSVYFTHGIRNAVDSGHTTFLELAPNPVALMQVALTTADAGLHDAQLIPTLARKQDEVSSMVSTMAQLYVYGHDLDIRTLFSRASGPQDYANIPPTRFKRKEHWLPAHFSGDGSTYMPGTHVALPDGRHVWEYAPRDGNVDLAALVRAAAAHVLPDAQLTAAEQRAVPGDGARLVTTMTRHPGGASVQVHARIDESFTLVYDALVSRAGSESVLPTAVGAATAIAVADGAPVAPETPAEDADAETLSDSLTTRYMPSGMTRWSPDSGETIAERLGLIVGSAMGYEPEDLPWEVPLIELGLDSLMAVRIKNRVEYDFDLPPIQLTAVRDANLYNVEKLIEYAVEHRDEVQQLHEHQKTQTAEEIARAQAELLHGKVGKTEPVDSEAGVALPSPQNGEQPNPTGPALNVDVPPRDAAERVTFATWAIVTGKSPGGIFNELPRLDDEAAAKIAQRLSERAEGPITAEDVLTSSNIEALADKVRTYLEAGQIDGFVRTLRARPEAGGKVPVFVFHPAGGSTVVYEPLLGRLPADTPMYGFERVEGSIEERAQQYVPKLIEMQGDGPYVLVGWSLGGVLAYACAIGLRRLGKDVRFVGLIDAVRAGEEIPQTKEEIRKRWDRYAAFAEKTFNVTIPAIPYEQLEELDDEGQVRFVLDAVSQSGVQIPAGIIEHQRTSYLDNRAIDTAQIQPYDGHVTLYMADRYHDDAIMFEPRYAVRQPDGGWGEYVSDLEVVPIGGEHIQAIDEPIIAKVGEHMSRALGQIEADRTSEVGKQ

First: Cc1cc(C)n(-c2nc(C(=O)NCCS(=O)(=O)N3CCCCC3)cs2)n1
Second: Cc1cc(-c2cnn(CCNC(=O)C3CC3)c2C2CC2)on1
The Percent Effect of the first is higher: 16% for the first, -12% for the second.

Going from CN(C)C(=O)CO[C@H]1CN(Cc2ccsc2)[C@@H]2COC[C@H]12 to CN(Cc1cncnc1)[C@H]1CN(CC2CC2)[C@@H]2CCCO[C@@H]21, the Percent Effect falls from -4.76% to -5.38%.

Going from O=C(C1CC1)N1C[C@H]2CCCN(S(=O)(=O)c3cccc(F)c3)[C@H]2C1 to CCC(=O)N1CCCCC[C@@H]2[C@@H]1[C@H](c1cccc(F)c1)CN2C, the Percent Effect falls from -2.59% to -27%.

Compared with Cc1ccc(-c2ncc(C(=O)NCCNC(=O)C(C)C)s2)c(C)c1, CC(=O)NCCNC(=O)c1cnc(-c2ccc(C)cc2C)s1 is higher in Percent Effect: 1.54% for the first, 10.8% for the second.

Going from Cc1ccc(-c2ncc(C(=O)NCCNc3ncccn3)s2)c(C)c1 to CNCCNc1ccc(-c2nc(-c3cccc(OC)c3OC)no2)cn1, the Percent Effect falls from 70.6% to -36.1%.

Going from Cc1ccc(C(=O)N2CC[C@H]3[C@@H]2CCC(=O)N3c2cccnc2)o1 to Cn1cc(C2CCCN2C(=O)Cn2c(=O)oc3ccccc32)cn1 (stereo not drawn), the Percent Effect rises from -561% to -24.9%.

Going from CN1CCS(=O)(=O)[C@@H]2CCN(C(=O)CC(C)(C)C)CC[C@@H]21 to CCCN1CCN(C(=O)c2cc[nH]n2)[C@H]2CS(=O)(=O)C[C@H]21, the Percent Effect rises from -26% to -8.12%.

Going from Cc1cc(CN2C[C@@H]3COC[C@H](C(=O)N4CCCCO4)[C@@H]3C2)oc1C to Cc1ccc(CN2CC[C@@]3(O)CCN(S(=O)(=O)N(C)C)C[C@H]3C2)cc1C, the Percent Effect falls from -10.7% to -28.6%.

Compared with Cc1cnc(N2C[C@@H]3CCN(CC4CC4)C(=O)[C@H]3C2)nc1, O=C(C1CCCO1)N1C[C@@H]2CCN(c3cnccn3)C[C@@H]2C1 (stereo partly drawn) is lower in Percent Effect: -1.64% for the first, -10.1% for the second.

Going from CC(C)[C@H](NC(=O)c1cccc(CCC(C)(C)O)c1)C(N)=O to C[C@H](NC(=O)c1cccc(CCC(C)(C)O)c1)C(N)=O, the Percent Effect rises from 5.12% to 54%.

Going from CC(C)(O)CCc1cccc(C(=O)N[C@@H](CO)C(N)=O)c1 to COc1cccc(-c2cc(NCC(=O)O)nc3[nH]ccc23)n1, the Percent Effect rises from 10.3% to 58.3%.

Going from O=C1CN([C@@H]2CC[C@@H](NS(=O)(=O)c3ccccc3F)[C@H]2O)CCN1 to Cc1ccccc1S(=O)(=O)N[C@@H]1CC[C@@H](N2CCNC(=O)C2)[C@@H]1O, the Percent Effect rises from -2.59% to 53%.

First: O=C1CN([C@@H]2CC[C@@H](NS(=O)(=O)c3ccccc3)[C@H]2O)CCN1
Second: Cc1noc([C@@H]2C[C@H]3OCC[C@H]3N(S(=O)(=O)c3ccccc3)C2)n1
The Percent Effect of the first is higher: 0.207% for the first, -2.66% for the second.

First: COCCN1C[C@@H]2CCCO[C@@H]2[C@H](N(C)Cc2ccco2)C1
Second: CO[C@H]1CCN(Cc2c(C)noc2C)[C@@H]2CN(Cc3ccncc3)C[C@H]12
The Percent Effect of the first is lower: -24.6% for the first, 13.1% for the second.

Going from Cc1cc(-c2cnn(CCNC(=O)c3snnc3C)c2C2CC2)on1 to Cc1cc(-c2cnn(CCNC(=O)c3cnn(C)c3)c2C2CC2)on1, the Percent Effect falls from 90.2% to -12.5%.

Compared with COc1cccc(-c2cc(NCCO)nc3[nH]ccc23)n1, COc1cccc(-c2cc(NCCN(C)C)nc3[nH]ccc23)n1 is higher in Percent Effect: 7.17% for the first, 7.82% for the second.

First: COc1cccc(-c2noc(-c3ccc(NCCCO)nc3)n2)c1OC
Second: COc1cccc(-c2noc(-c3ccc(NCC(C)O)nc3)n2)c1OC (stereo not drawn)
The Percent Effect of the first is higher: 40.8% for the first, 30.5% for the second.

First: COc1cccc(-c2noc(-c3ccc(NCC(C)C)nc3)n2)c1OC
Second: CCC(C)Nc1ccc(-c2nc(-c3cccc(OC)c3OC)no2)cn1 (stereo not drawn)
The Percent Effect of the first is lower: 66% for the first, 69.5% for the second.

Going from COc1cccc(-c2noc(-c3ccc(NCC4CC4)nc3)n2)c1OC to CNc1cncc(C2CCCN2C(=O)c2ccc3oc(=O)n(C)c3c2)n1 (stereo not drawn), the Percent Effect falls from 36.1% to -18.4%.

Going from CN(C)C(=O)N1CC[C@]2(O)CCN(C(=O)c3ccc(C#N)nc3)C[C@@H]2C1 to CCOC(=O)[C@@H]1[C@@H](c2ccccc2)CN2CCN(C(=O)C3CC3)C[C@H]12, the Percent Effect falls from -13.4% to -34.9%.

First: Cc1nnc([C@@H]2CC[C@@H]3[C@@H](CCN3Cc3ccccn3)O2)o1
Second: O=C(CSCC1CC1)N1C[C@@H]2CC[C@H](C1)N(Cc1ccccn1)C2=O
The Percent Effect of the first is higher: -21.9% for the first, -35% for the second.

First: O=C1[C@@H]2CCN(CC3CCOCC3)C[C@@H]2OCCN1c1ccccc1
Second: CNc1cncc(C2CCCN2C(=O)Cn2c(=O)oc3ccccc32)n1 (stereo not drawn)
The Percent Effect of the first is lower: -30.7% for the first, 130% for the second.

First: CCC(=O)N1CCN(C(=O)c2cn3ccsc3n2)[C@H]2CS(=O)(=O)C[C@H]21
Second: O=C(Cc1cnccn1)N1C[C@H]2CC[C@@H]1CN(Cc1cscn1)C2
The Percent Effect of the first is higher: -15.8% for the first, -24.8% for the second.

First: CN(Cc1ccccc1)C(=O)c1nc(S(C)(=O)=O)n2ccccc12
Second: CN(CCC(F)(F)F)C(=O)c1nc(S(C)(=O)=O)n2ccccc12
The Percent Effect of the first is lower: -33.7% for the first, -23% for the second.

Compared with Cc1nc(C(=O)N(C)CC(F)(F)C(F)(F)F)c2ccccn12, Cc1noc([C@@H]2C[C@H]3OCC[C@H]3N(S(=O)(=O)c3cccnc3)C2)n1 is lower in Percent Effect: 132% for the first, 56.3% for the second.

First: CC(C)CN1C(=O)CO[C@@H]2CN(C(=O)NC(C)C)C[C@H]21
Second: Cc1noc([C@@H]2C[C@H]3OCC[C@H]3N(S(C)(=O)=O)C2)n1
The Percent Effect of the first is lower: -42.5% for the first, -22.1% for the second.

Work on CNCc1cn(C[C@H]2C[C@@H]3CCN2C[C@@H]3C(=O)NC2CCCCC2)nn1 yielded a Percent Effect of -24.7%.
